According to PMC5540273 (PLoS ONE, 2017):

Assays:
Details in all cases: concentration: 1 μM, replicates: in singlicate; n = 1
[1] = tested on: TSSK1B
[2] = tested on: TSSK3
[3] = tested on: TTK
[4] = tested on: TXK
[5] = tested on: TYK2(JH1domain-catalytic)
[6] = tested on: TYK2(JH2domain-pseudokinase)
[7] = tested on: TYRO3
[8] = tested on: ULK1
[9] = tested on: ULK2
[10] = tested on: ULK3
[11] = tested on: T1, VEGFR2
T1 construct: gene KDR

[12] = tested on: T2, VPS34
T2 construct: gene PIK3C3

[13] = tested on: VRK2
[14] = tested on: WEE1
[15] = tested on: WEE2
[16] = tested on: WNK1
[17] = tested on: WNK2
[18] = tested on: WNK3
[19] = tested on: WNK4
[20] = tested on: T3, YANK1
T3 construct: gene STK32A
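Further: KINOMEscan kinase panel screen.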

| Structure (SMILES) | %Inh [1] | %Inh [2] | %Inh [3] | %Inh [4] | %Inh [5] | %Inh [6] | %Inh [7] | %Inh [8] | %Inh [9] | %Inh [10] | %Inh [11] | %Inh [12] | %Inh [13] | %Inh [14] | %Inh [15] | %Inh [16] | %Inh [17] | %Inh [18] | %Inh [19] | %Inh [20] |
| --- | --- | --- | --- | --- | --- | --- | --- | --- | --- | --- | --- | --- | --- | --- | --- | --- | --- | --- | --- | --- |
| Cc1nccc(-c2c(-c3ccc(F)cc3)ncn2CCCN2CCOCC2)n1.Cl [SB-282975] | 3% | 43% | 0% | 31% | 42% | 28% | 14% | 9% | 26% | 20% | 0% | 0% | 0% | 9% | 16% | 12% | 6% | 2% | 0% | 0% |
| Cc1cnc(N)c(/C=C/c2cncc(C(=O)NCCc3ccc(Cl)cc3Cl)c2)c1.Cl [GSK190937] | 6% | 0% | 0% | 4% | 0% | 9% | 0% | 0% | 0% | 0% | 0% | 0% | 26% | 5% | 0% | 3% | 4% | 30% | 4% | 0% |
| COc1ccc(CSc2nnc(-c3ccc4ncsc4c3)o2)cc1C(F)(F)F | 0% | 0% | 13% | 0% | 0% | 0% | 0% | 0% | 0% | 0% | 0% | 0% | 0% | 0% | 0% | 0% | 8% | 0% | 0% | 0% |
| FC(F)(F)c1ccccc1-c1cc(-c2c[nH]nc2-c2ccccn2)ccn1 [GW679396] | 1% | 4% | 0% | 0% | 0% | 0% | 13% | 0% | 0% | 0% | 1% | 0% | 0% | 4% | 5% | 0% | 0% | 13% | 11% | 3% |
| CN1c2ccc(-c3ccc(C(N)=O)cc3)cc2-c2[nH]ncc2S1(=O)=O | 0% | 0% | 5% | 0% | 45% | 83% | 0% | 0% | 9% | 6% | 21% | 0% | 3% | 14% | 0% | 6% | 0% | 4% | 0% | 0% |
| O=c1cc(N2CCOCC2)nc2n(Cc3cccc(Cl)c3Cl)c3ccccc3n12 [GSK2299009] | 10% | 20% | 8% | 0% | 0% | 0% | 0% | 18% | 0% | 2% | 7% | 96.7% | 0% | 28% | 17% | 6% | 42% | 5% | 0% | 22% |
| O=C(Nc1n[nH]c2nc(-c3cccs3)c(Br)cc12)C1CCCC1 [SB-743341] | 24% | 0% | 37% | 7% | 0% | 7% | 1% | 26% | 32% | 0% | 28% | 0% | 0% | 0% | 22% | 0% | 5% | 0% | 3% | 24% |
| COc1ccc(Nc2nccc(N3CCC(NC(=O)C(C)c4ccc(Cl)cc4)C3)n2)cc1 (centres unmarked) [GSK1379735] | 1% | 24% | 29% | 21% | 28% | 1% | 22% | 9% | 9% | 9% | 0% | 15% | 0% | 16% | 0% | 6% | 31% | 8% | 0% | 69% |
| CNCc1ccc2nc(NC(=O)c3ccc(C(C)(C)C)cc3)cn2c1 | 0% | 0% | 0% | 8% | 0% | 24% | 0% | 20% | 15% | 58% | 6% | 2% | 74% | 0% | 0% | 0% | 0% | 30% | 13% | 2% |
| Cc1ccccc1Cn1ccn2c(=O)cc(N3CCOCC3)nc12 [GSK2269905] | 10% | 0% | 5% | 7% | 0% | 0% | 0% | 16% | 0% | 9% | 0% | 88% | 0% | 0% | 0% | 10% | 0% | 8% | 0% | 8% |
| COc1ccc(Nc2nccc(N3CCC(NC(=O)C(C)c4ccc(Cl)cc4)CC3)n2)cc1 (centres unmarked) [GSK1379812] | 0% | 53% | 0% | 0% | 0% | 0% | 0% | 0% | 0% | 0% | 1% | 0% | 0% | 31% | 0% | 0% | 0% | 47% | 19% | 10% |
| Cc1ccc(NC(=O)Nc2ccccc2F)cc1-c1ccc(C(=O)Nc2ccncc2)cc1 [GSK1398477] | 3% | 11% | 22% | 8% | 0% | 0% | 9% | 8% | 0% | 0% | 0% | 11% | 0% | 26% | 12% | 2% | 0% | 0% | 0% | 5% |
| COc1ccc(Nc2nccc(NCCNC(=O)Nc3cc(C)ccc3C)n2)cc1 [GSK1379899] | 0% | 7% | 0% | 15% | 17% | 0% | 0% | 28% | 0% | 0% | 2% | 4% | 0% | 0% | 0% | 0% | 10% | 0% | 0% | 0% |
| O=C(Nc1n[nH]c2nc(-c3ccco3)c(Br)cc12)C1CCN(Cc2ccccc2)C1.O=C(O)[C@H](O)[C@@H](O)C(=O)O (centres unmarked) [SB-742034] | 0% | 0% | 4% | 0% | 5% | 0% | 0% | 5% | 19% | 6% | 7% | 0% | 0% | 0% | 8% | 0% | 0% | 0% | 2% | 0% |
| c1ccc(-c2ccnc3[nH]ccc23)cc1 [SB-693578] | 28% | 2% | 6% | 28% | 63% | 73% | 0% | 33% | 0% | 33% | 32% | 0% | 27% | 10% | 23% | 0% | 11% | 48% | 37% | 0% |
| CC[C@@H]1CO[C@H](C(=O)Nc2ccccc2)CN1c1cc(-c2ccc3c(N)n[nH]c3c2)nc(NC)n1 [GSK2376236] | 0% | 13% | 0% | 0% | 0% | 0% | 0% | 13% | 10% | 4% | 8% | 12% | 0% | 2% | 0% | 4% | 10% | 5% | 0% | 41% |

| Structure (SMILES) | %Inh [1] | %Inh [2] | %Inh [3] | %Inh [4] | %Inh [5] | %Inh [6] | %Inh [7] | %Inh [8] | %Inh [9] | %Inh [10] | %Inh [11] | %Inh [12] | %Inh [13] | %Inh [14] | %Inh [15] | %Inh [16] | %Inh [17] | %Inh [18] | %Inh [19] | %Inh [20] |
| --- | --- | --- | --- | --- | --- | --- | --- | --- | --- | --- | --- | --- | --- | --- | --- | --- | --- | --- | --- | --- |
| CCn1c(-c2ccccc2)nc2cnccc21 [SB-733416] | 32% | 14% | 0% | 9% | 24% | 45% | 0% | 20% | 0% | 14% | 0% | 0% | 34% | 8% | 2% | 17% | 0% | 26% | 19% | 0% |
| CS(=O)(=O)CCNCc1nc(-c2ccc3ncnc(Nc4ccc5c(cnn5Cc5ccccc5)c4)c3c2)cs1.Cl.Cl [GW569716] | 0% | 1% | 3% | 3% | 22% | 57% | 0% | 0% | 0% | 0% | 0% | 0% | 16% | 0% | 5% | 5% | 3% | 0% | 62% | 3% |
| CC(=O)c1c(C)c2cnc(Nc3ccn(C)n3)nc2n(C2CCCC2)c1=O | 16% | 0% | 52% | 0% | 0% | 0% | 0% | 0% | 6% | 0% | 0% | 3% | 28% | 0% | 0% | 0% | 0% | 0% | 0% | 0% |
| O=C1NC(=O)C(c2ccc(Cl)cc2)=C1Nc1cccc(Cl)c1 [SB-317651] | 0% | 18% | 0% | 12% | 0% | 0% | 0% | 11% | 25% | 1% | 0% | 90.2% | 90.5% | 0% | 29% | 0% | 27% | 0% | 0% | 0% |
| O=C(Nc1n[nH]c2nc(-c3cccs3)c(Br)cc12)C1CC1 [SB-735297] | 0% | 0% | 0% | 22% | 9% | 0% | 12% | 0% | 6% | 3% | 0% | 6% | 0% | 0% | 0% | 0% | 0% | 0% | 29% | 0% |
| Cc1c(Cn2c(C)c(C)n3c(=O)cc(N4CCOCC4)nc23)cccc1C(F)(F)F [GSK2328680] | 11% | 7% | 0% | 20% | 5% | 4% | 0% | 9% | 0% | 14% | 0% | 20% | 0% | 9% | 14% | 0% | 0% | 0% | 0% | 6% |
| Cc1ccc(-c2nc(Nc3ccncc3)c3ccccc3n2)s1 [GSK189015] | 15% | 17% | 40% | 53% | 24% | 76% | 12% | 12% | 5% | 7% | 0% | 0% | 0% | 8% | 4% | 0% | 3% | 0% | 0% | 15% |
| CC(=O)c1c(C)c2cnc(Nc3ccc(N4CCNCC4)cn3)nc2n(C2CCCC2)c1=O | 0% | 0% | 92.1% | 5% | 0% | 0% | 0% | 0% | 45% | 0% | 6% | 0% | 0% | 0% | 0% | 0% | 0% | 0% | 0% | 16% |
| CNc1cc(-c2ccc3c(N)n[nH]c3c2)nc(N)n1 [GSK2224810] | 0% | 31% | 0% | 0% | 7% | 43% | 0% | 36% | 17% | 5% | 25% | 0% | 0% | 1% | 5% | 0% | 0% | 19% | 88% | 36% |
| COc1nccc(-c2c(-c3ccc(F)cc3)ncn2CCCN2CCOCC2)n1 [SB-282852] | 0% | 50% | 0% | 6% | 13% | 25% | 0% | 0% | 33% | 12% | 1% | 21% | 77% | 0% | 52% | 11% | 14% | 0% | 0% | 0% |
| CS(=O)(=O)Cc1ccc(Nc2nccc(-c3c(-c4cccc(NC(=O)C5CCCCC5)c4)nn4ncccc34)n2)cc1 [GSK350559] | 14% | 8% | 0% | 17% | 0% | 12% | 18% | 5% | 20% | 18% | 29% | 0% | 49% | 0% | 0% | 0% | 14% | 0% | 44% | 26% |
| CCn1c(-c2c(N)noc2C)nc2cnccc21 [SB-737856] | 19% | 3% | 0% | 31% | 0% | 21% | 12% | 18% | 7% | 16% | 0% | 0% | 0% | 18% | 11% | 20% | 0% | 17% | 78% | 9% |
| Cc1c(Cn2c3ccccc3n3c(=O)cc(N4CCOCC4)nc23)cccc1C(F)(F)F [GSK2306394] | 3% | 0% | 27% | 0% | 26% | 0% | 0% | 21% | 0% | 7% | 0% | 80% | 0% | 0% | 3% | 2% | 23% | 0% | 0% | 0% |
| Fc1ccc(-c2nc[nH]c2-c2ccncc2)cc1 [SB-217360] | 0% | 0% | 0% | 0% | 2% | 22% | 0% | 20% | 27% | 16% | 0% | 26% | 19% | 4% | 0% | 11% | 0% | 9% | 2% | 7% |
| CNC(=O)c1ccc(C)c(-n2c(C)cc(OCc3ccc(F)cc3F)c(Br)c2=O)c1 | 0% | 0% | 0% | 0% | 0% | 0% | 0% | 0% | 0% | 0% | 0% | 0% | 0% | 0% | 0% | 0% | 0% | 0% | 0% | 4% |
